Results filed as inconclusive are left out. Calls of active or inactive are those of the source. Unless noted, calls come from the whole dose curve.
Tests used:
[1] = Nuclear factor erythroid 2-related factor 2/antioxidant responsive element (Nrf2/ARE) small molecule agonists: qHTS cell viability counter screen in human keratinocytes (AID 1919968; active = well fitted curve in the direction sought with a large enough effect in the repeat runs; an effect the other way counts as inactive or inconclusive; note: nearly all actives have a fitted effect of over 55% in size)
Outline: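 Seed 1,500 KeratinoSens cells per well, then incubate 5 h at 37 C/5% CO2. Add compounds in DMSO and incubate 23 h. Add CellTiter-Fluor, wait 1 h and read fluorescence.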

[2] = Nuclear factor erythroid 2-related factor 2/antioxidant responsive element (Nrf2/ARE) small molecule agonists: luciferase reporter gene qHTS assay in human keratinocytes (AID 1919969); note: nearly all actives have a fitted effect of over 35% in size; note: potency is the fitted concentration of half-maximal effect
[3] = biological target: Gonadotropin-releasing hormone receptor (Homo sapiens) (UniProt P30968); assay: Human gonadotropin-releasing hormone receptor (GnRHR) small molecule agonists, calcium flux assay in GnRHR-HEK293 cells (AID 1920063); note: nearly all actives have a fitted effect of over 35% in size
Gonadotropin-releasing hormone receptor (Homo sapiens), sequence (P30968 whole entry, looked up): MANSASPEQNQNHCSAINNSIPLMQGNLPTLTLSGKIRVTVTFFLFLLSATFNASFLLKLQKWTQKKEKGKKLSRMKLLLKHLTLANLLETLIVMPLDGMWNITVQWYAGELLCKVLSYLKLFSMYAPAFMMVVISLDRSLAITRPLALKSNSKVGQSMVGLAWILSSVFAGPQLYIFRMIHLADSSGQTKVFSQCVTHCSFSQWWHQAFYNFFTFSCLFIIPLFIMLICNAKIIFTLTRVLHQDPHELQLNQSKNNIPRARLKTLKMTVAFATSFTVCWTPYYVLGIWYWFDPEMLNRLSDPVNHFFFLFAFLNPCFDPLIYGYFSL
Outline: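 Cells: HEK293 stably expressing human GnRHR. Steps: overnight (18 h) culture, 1 h calcium dye loading at 37 C, compound addition, kinetic fluorescence read at 480/540 nm. Each compound tested at 15 concentrations in triplicate.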

[4] = biological target: KiSS-1 receptor (Homo sapiens) (UniProt Q969F8); assay: Human kisspeptin (KISS1R) small molecule agonists, calcium flux assay in KISS1R-HEK293 cells (AID 1920064; active = well fitted curve in the direction sought with a large enough effect in the repeat runs; an effect the other way counts as inactive or inconclusive)
KiSS-1 receptor (Homo sapiens), sequence (Q969F8 whole entry, looked up): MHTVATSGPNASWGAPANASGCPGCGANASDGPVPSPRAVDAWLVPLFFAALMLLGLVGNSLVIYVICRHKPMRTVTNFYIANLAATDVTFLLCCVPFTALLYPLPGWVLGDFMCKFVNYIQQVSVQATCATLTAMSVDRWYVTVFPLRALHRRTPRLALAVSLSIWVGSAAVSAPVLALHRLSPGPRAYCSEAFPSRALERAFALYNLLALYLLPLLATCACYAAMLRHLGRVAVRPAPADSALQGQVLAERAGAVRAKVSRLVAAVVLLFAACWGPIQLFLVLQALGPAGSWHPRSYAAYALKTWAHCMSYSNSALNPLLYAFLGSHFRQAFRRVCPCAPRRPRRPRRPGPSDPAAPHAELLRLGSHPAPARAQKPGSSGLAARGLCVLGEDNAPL
Outline: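 Cells plated and incubated 18 h; dye added, 1 h at 37 C; compounds in DMSO pinned in; signal read at 480/540 nm every second for 3 min. Each compound tested at 15 concentrations in triplicate.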

[5] = G protein-coupled receptor (GPCR) small molecule agonists, calcium flux assay: HEK293 wild type cell line counter screen (AID 1920065)
Outline: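 Counter-screen of the Tox21 10K library for non-specific calcium release: dye-loaded cells received compounds in DMSO and were monitored by kinetic fluorescence (480/540 nm, 3 min). Fifteen concentrations, run in triplicate.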

[6] = p53 small molecule agonists, cell-based qHTS assay with human liver microsomes: qHTS cell viability counter screen (AID 1963579); note: nearly all actives have a fitted effect of over 45% in size
Outline: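 p53RE-bla cells, 4,000/well, dosed 5 hours after plating, with human liver microsomes (0.5 mg/mL final) plus NADPH (0.5 mg/mL final), 16 hours at 37 C. Viability read as CellTiter-Glo luminescence after 30 min at room temperature.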

[7] = p53 small molecule agonists, cell-based qHTS assay with rat liver microsomes: qHTS cell viability counter screen (AID 1963580); note: nearly all actives have a fitted effect of over 45% in size
Outline: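 Intracellular ATP, by CellTiter-Glo luminescence, defines viability. HCT-116 p53RE-bla cells, 4,000 per well, were compound-treated in the presence of rat liver microsomes and NADPH for 16 h at 37 C.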

[8] = cAMP Responsive Elements (CRE) small molecule antagonists, cell-based qHTS assay (AID 1963591; active = well fitted inhibition curve with a large enough effect in the signal ratio in the repeat runs, not every such curve was filed as active; the % refers to the signal ratio)
Outline: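 Antagonist mode: test compounds are co-incubated with the adenylyl cyclase activator NKH477 (0.25 uM final) on CRE-bla HEK293T cells for 3 h at 37 °C, followed by LiveBLAzer substrate loading.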

[9] = biological target: Beta-2 adrenergic receptor (Homo sapiens) (UniProt P07550); assay: Adrenergic beta2 receptor (ADRB2) small molecule antagonists, cell-based qHTS assay (AID 1963592); note: series mostly up to about 92 µM; nearly all actives have a fitted effect of over 50% in size
Beta-2 adrenergic receptor (Homo sapiens), sequence (P07550 whole entry, looked up): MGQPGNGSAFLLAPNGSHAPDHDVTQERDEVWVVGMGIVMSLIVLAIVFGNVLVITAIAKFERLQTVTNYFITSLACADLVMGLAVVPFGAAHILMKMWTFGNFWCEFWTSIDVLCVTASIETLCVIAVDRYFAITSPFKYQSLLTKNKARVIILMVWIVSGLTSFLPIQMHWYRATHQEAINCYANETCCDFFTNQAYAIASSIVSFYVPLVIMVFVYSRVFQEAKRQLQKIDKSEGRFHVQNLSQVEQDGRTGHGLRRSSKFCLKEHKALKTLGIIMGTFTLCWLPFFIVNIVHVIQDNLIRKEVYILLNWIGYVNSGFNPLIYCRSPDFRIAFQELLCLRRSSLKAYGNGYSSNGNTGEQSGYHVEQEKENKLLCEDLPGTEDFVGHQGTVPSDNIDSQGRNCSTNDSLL
Outline: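 Cells (CHO, stable ADRB2 overexpression) incubated 18-20hr at 37C; compounds added from DMSO; agonist mix (1nM isoproterenol, 100uM IBMX, 25uM Ro-20-1724) added; 0.5hr RT; d2-cAMP and anti-cAMP-cryptate added; 1hr RT; 665/615 nm read.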

[10] = biological target: D(2) dopamine receptor (Homo sapiens) (UniProt P14416); assay: Dopamine D2 receptor (DRD2) small molecule agonists, cell-based qHTS assay (AID 1963594); note: nearly all actives have a fitted effect of over 35% in size
D(2) dopamine receptor (Homo sapiens), sequence (P14416 whole entry, looked up): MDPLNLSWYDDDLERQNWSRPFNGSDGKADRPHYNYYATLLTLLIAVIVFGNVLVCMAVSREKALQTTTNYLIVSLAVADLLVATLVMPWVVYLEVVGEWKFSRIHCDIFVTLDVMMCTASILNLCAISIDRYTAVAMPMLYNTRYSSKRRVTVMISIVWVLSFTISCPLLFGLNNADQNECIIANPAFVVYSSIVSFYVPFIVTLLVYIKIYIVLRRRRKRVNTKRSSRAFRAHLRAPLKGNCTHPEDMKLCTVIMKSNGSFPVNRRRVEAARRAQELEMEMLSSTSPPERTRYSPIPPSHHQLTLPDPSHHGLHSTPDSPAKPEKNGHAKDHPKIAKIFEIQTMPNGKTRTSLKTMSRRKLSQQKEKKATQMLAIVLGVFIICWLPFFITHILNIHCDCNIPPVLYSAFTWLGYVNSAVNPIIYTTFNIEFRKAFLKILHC
Outline: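 cAMP accumulation in DRD2-HEK293 cells measured by HTRF after 1 h detection; compounds added 10 min before NKH477 (200nM […]) forskolin-analogue stimulation, 30 min at room temperature, with Ro20-1724 present at 0.1 mM final.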

[11] = biological target: D(2) dopamine receptor (Homo sapiens) (UniProt P14416); assay: Dopamine D2 receptor (DRD2) small molecule antagonists, cell-based qHTS assay (AID 1963595; active = well fitted inhibition curve with a large enough effect in the signal ratio in the repeat runs, with a control signal flat; the % refers to the signal ratio; note: potency is the fitted concentration of half-maximal effect)
Outline: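 Stable D2 receptor HEK293 line, 24 h after seeding. Compound preincubated 10 min, then quinpirole (12 nM) with forskolin analogue NKH477 (200 nM), 30 min, room temperature. Detection by time-resolved FRET of cAMP.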

[12] = biological target: 5-hydroxytryptamine receptor 2A (Homo sapiens) (UniProt P28223); assay: 5-hydroxytryptamine receptor 2A (HTR2A) small molecule antagonists, cell-based qHTS assay (AID 1963586); note: nearly all actives have a fitted effect of over 45% in size; note: potency is the fitted concentration of half-maximal effect
5-hydroxytryptamine receptor 2A (Homo sapiens), sequence (P28223 whole entry, looked up): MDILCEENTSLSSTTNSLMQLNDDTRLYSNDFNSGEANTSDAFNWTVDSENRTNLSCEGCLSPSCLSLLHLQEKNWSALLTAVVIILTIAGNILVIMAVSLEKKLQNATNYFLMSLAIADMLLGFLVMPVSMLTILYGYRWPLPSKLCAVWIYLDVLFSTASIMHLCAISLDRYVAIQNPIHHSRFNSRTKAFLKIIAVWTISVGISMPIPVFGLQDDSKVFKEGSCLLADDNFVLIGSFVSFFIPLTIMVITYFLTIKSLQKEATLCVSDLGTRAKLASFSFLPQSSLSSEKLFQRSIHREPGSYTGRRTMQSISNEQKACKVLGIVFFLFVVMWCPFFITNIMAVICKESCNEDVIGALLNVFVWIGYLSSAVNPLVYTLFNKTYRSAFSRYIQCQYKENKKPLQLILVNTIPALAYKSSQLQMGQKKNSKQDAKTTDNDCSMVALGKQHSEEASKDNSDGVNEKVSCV
Outline: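 Antagonist-mode intracellular calcium assay: DOI (4 nM) added after 5 min compound pre-incubation at room temperature to dye-loaded HTR2A-CHO cells. Fluorescence followed for 3 min, sampled every second.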

[13] = biological target: 5-hydroxytryptamine receptor 2A (Homo sapiens) (UniProt P28223); assay: 5-hydroxytryptamine receptor 2A (HTR2A) small molecule agonists, cell-based qHTS assay (AID 1963587); note: nearly all actives have a fitted effect of over 30% in size
Outline: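 Kinetic calcium-flux fluorescence (2 min, 1 sec intervals) after compound addition in agonist mode. HTR2A-CHO cells were cultured 18 h, then dye-loaded 1 h at 37 C.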

[14] = biological target: Muscarinic acetylcholine receptor M1 (Homo sapiens) (UniProt P11229); assay: Cholinergic receptor muscarinic 1 (CHRM1) small molecule antagonists, cell-based qHTS assay (AID 1963588); note: nearly all actives have a fitted effect of over 40% in size
Muscarinic acetylcholine receptor M1 (Homo sapiens), sequence (P11229 whole entry, looked up): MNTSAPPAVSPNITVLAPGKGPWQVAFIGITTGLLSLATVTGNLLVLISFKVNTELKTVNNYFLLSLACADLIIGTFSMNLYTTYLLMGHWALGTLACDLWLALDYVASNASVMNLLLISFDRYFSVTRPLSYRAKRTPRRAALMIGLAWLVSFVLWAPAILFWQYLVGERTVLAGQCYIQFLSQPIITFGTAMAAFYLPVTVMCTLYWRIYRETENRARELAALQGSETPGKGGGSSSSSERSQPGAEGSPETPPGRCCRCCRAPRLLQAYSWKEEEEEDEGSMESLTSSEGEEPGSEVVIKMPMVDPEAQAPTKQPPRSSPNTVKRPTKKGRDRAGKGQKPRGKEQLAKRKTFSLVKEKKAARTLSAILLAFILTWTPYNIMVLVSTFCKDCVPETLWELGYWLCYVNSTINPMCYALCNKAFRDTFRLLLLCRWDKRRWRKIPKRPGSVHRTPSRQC
Outline: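 CHRM1-CHO calcium-flux assay, antagonist mode. Cells were seeded 18 h, dye-loaded 1 h at 37 C and given compound for 5 min at RT, then acetylcholine was added at 50nM. FDSS fluorescence was read 3 min; 15 concentrations, three runs.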

[15] = biological target: Muscarinic acetylcholine receptor M1 (Homo sapiens) (UniProt P11229); assay: Cholinergic receptor muscarinic 1 (CHRM1) small molecule agonists, cell-based qHTS assay (AID 1963589); note: nearly all actives have a fitted effect of over 35% in size
Outline: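 Agonist-mode qHTS in CHO cells stably carrying human muscarinic M1. Intracellular calcium is tracked by fluorescence every second after compound transfer; each compound runs at 15 concentrations in three independent runs.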

[16] = biological target: Beta-2 adrenergic receptor (Homo sapiens) (UniProt P07550); assay: Adrenergic beta2 receptor (ADRB2) small molecule agonists, cell-based qHTS assay (AID 1963593);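 note: CHO cells stably overexpressing human ADRB2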
Outline: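 CHO cells stably over-expressing ADRB2 were plated overnight at 37C, then dosed with compounds plus a stimulation mix containing 100uM IBMX and 25uM Ro-20-1724 for 0.5hr at room temperature. cAMP was measured by HTRF competition, 1hr.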

[17] = cAMP Responsive Elements (CRE) small molecule agonists, cell-based qHTS assay (AID 1963590)
Outline: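 Agonist mode qHTS in CRE-bla HEK 293T cells: compounds dosed from DMSO for 3 h at 37 C/5% CO2, followed by LiveBLAzer B/G FRET substrate for 2 h at room temperature.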

[18] = p53 small molecule agonists, cell-based qHTS assay: qHTS cell viability counter screen (AID 1963581); note: nearly all actives have a fitted effect of over 45% in size
Outline: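 Cells: HCT-116 with p53 response element-driven beta-lactamase. Treatment: 16 h, 37 C, compounds in DMSO. Read: CellTiter-Glo luminescence after 30 min RT.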

[19] = p53 small molecule agonists, cell-based qHTS assay (AID 1963582; active = well fitted activation curve with a large enough effect in the signal ratio in the repeat runs, not every such curve was filed as active; the % refers to the signal ratio)
Outline: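 Quantitative HTS in p53RE-bla cells: after a 5 h settling period, compounds delivered in DMSO were left on cells for 16 h at 37 C, and reporter induction was measured as fluorescence following 2 h substrate loading.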

Measured: Potency

O=C(O)c1cccnc1Nc1cccc(C(F)(F)F)c1
active: [2] 23.7 µM
inactive: [1] | [3] | [4] | [5] | [6] | [7] | [8] | [9] | [10] | [11]

O=c1[nH][nH]c2ccccc12
active: [2] 62.3 µM
not listed: [17] | [18] | [19]
inactive: all other assays above

CC(C)(C)c1ccc(-c2ccc(C(C)(C)C)cc2)cc1
not listed: [16] | [17] | [18] | [19]
inactive: all other assays above

NC(N)=NS(=O)(=O)c1ccc(N)cc1
not listed: [11] | [12] | [15] | [16] | [18] | [19]
inactive: all other assays above

O=c1oc2cc(O)ccc2c2oc3cc(O)ccc3c12
active: [2] 29.4 µM
not listed: [8] | [9] | [10] | [16] | [17] | [18] | [19]
inactive: all other assays above

CC1=Nc2ccccc2C1(C)C
active: [2] 43.3 µM
not listed: [17] | [18] | [19]
inactive: all other assays above

CC[N+](C)(CC)CCOC(=O)C1c2ccccc2Oc2ccccc21
not listed: [9] | [11] | [13] | [14] | [16] | [18] | [19]
inactive: all other assays above

CCN(C)C(=O)Oc1cccc([C@H](C)N(C)C)c1
not listed: [7] | [9] | [11] | [16]
inactive: all other assays above

COc1cc(N)ccc1C
not listed: [15] | [18] | [19]
inactive: all other assays above

COc1cc(NCc2ccc3nc(N)nc(N)c3c2C)cc(OC)c1OC
not listed: [8] | [14] | [17] | [18] | [19]
inactive: all other assays above

O=Cc1cc(O)ccc1Br
active: [2] 49.2 µM
not listed: [13] | [18] | [19]
inactive: all other assays above

O=C1CC[C@@H](C(=O)O)N1
not listed: [17] | [18] | [19]
inactive: all other assays above

NCCNC(=O)c1ccc(Cl)cn1
not listed: [13] | [17] | [18] | [19]
inactive: all other assays above

CC/C=C\CC/C=C/CO
not listed: [7] | [16] | [19]
inactive: all other assays above

CCC(=O)c1ccc2c(c1)N(CCCN(C)C)c1ccccc1S2
active: [12] 0.13 µM | [11] 0.531 µM
not listed: [13] | [14] | [16] | [18] | [19]
inactive: all other assays above

From PubChem BioAssay (Tox21)
